The text below walks through data of PubChem BioAssay (NCATS).

Several values for one entry are separate records, joined by “and”; a condition that tells them apart may be missing. Identical values can stand only once. Results filed as inconclusive are left out. Unmarked numbers belong to inactive results. Activity calls are given as the source filed them. The call rests on the fitted dose curve; in most records, active means well fitted curve in the direction sought with a large enough effect; inconclusive means small, poorly fitted or top-dose-only effect, or another doubt; inactive means no such curve, though single readings can be large; an effect the other way counts as inactive or inconclusive.

The target in assay [1] is Cytochrome P450 3A7 (Homo sapiens) (UniProt P24462). The assay is described as follows: Cytochrome P450 family 3 subfamily A member 7 (CYP3A7) small molecule antagonists: luciferase biochemical qHTS assay (AID 1963596). Further: nearly all actives have a fitted effect of over 40% in size. On activity change, negative = inhibition: on the % scale 0 is the no-effect control and ±100 the full control effect. The method in brief: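 P450-Glo luminescent assay: CYP3A7 enzyme converts a proluciferin substrate to luciferin, detected by luciferase reagent; light proportional to activity. Compounds in DMSO preincubated 10 min with enzyme-substrate mix at room temperature, then NADPH regeneration added for 1 h.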

A short description of assay [2]: Viability qHTS for spleen associated tyrosine kinase inhibitor (SYKi) drug resistant MV4-11 cells (AID 1963824). Further: nearly all actives have a fitted effect of over 35% in size. The method, boiled down:
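CellTiter-Glo luminescence, read 10 min after reagent addition, reports viability after a 72 hr compound exposure. Cells are an MV4-11 line made resistant to SYK inhibition, seeded at 500 per well onto compound-containing plates.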

The nature of assay [3]: Quantitative highthroughput screen to assess conditional lethalithy of NOMO1 cells grown in RPMI1640 with untreated serum (RPMI+s) (AID 1963876). Further: nearly all actives have a fitted effect of over 35% in size.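 On Viability: 100% = DMSO wells and 0% = empty wells without cells.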 The method in brief: (§1)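 Each medium arm—HPLM with 10% dialyzed FBS, or RPMI1640 with 5 mM glucose and 10% untreated or dialyzed FBS—was screened against an 11-point, 3-fold compound titration for 48 h at 37 °C, with CellTiter-Glo luminescence as endpoint.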

Assay [4] is described as follows: Quantitative highthroughput screen to assess conditional lethalithy of NOMO1 cells grown in Human Plasma-Like Medium with dialyzed fetal bovine serum (HPLM+ds) (AID 1963878). Further: nearly all actives have a fitted effect of over 35% in size.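 On Viability: 100% = DMSO wells and 0% = empty wells on each plate.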 The method in brief:
as §1

Assay [5] is described as follows: Quantitative highthroughput screen to assess conditional lethalithy of P12 Ichikawa cells grown in Human Plasma-Like Medium with dialyzed fetal bovine serum (HPLM+ds) (AID 1963879). Further: nearly all actives have a fitted effect of over 35% in size. On Viability: series mostly up to about 46 µM. The settings on record: Potency: viability. The method, boiled down: as §1
The nature of assay [6]: Quantitative highthroughput screen to assess conditional lethalithy of P12 Ichikawa cells grown in RPMI1640 with dialyzed fetal bovine serum (RPMI+ds) (AID 1963880). Further: nearly all actives have a fitted effect of over 35% in size.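 On Viability: 100% = DMSO wells and 0% = empty wells on each plate.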 The settings on record: Potency: P12-Ichikawa viability. The method in brief:
as §1

Assay [7] is described as follows: Quantitative highthroughput screen to assess conditional lethalithy of P12 Ichikawa cells grown in RPMI1640 with untreated serum (RPMI+s) (AID 1963881). Further: nearly all actives have a fitted effect of over 35% in size.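 On Viability: series mostly up to about 46 µM; 100% = DMSO wells and 0% = empty wells without cells.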 As to conditions: Potency: viability. The method in brief:
as §1

A short description of assay [8]: Quantitative highthroughput screen to assess conditional lethalithy of SEM cells grown in Human Plasma-Like Medium with dialyzed fetal bovine serum (HPLM+ds) (AID 1963882). Further: nearly all actives have a fitted effect of over 35% in size. On Viability: series mostly up to about 46 µM. The method in brief: as §1
Assay [9] can be described thus: Quantitative highthroughput screen to assess conditional lethalithy of SEM cells grown in RPMI1640 with unreated serum (RPMI+s) (AID 1963883). Further: nearly all actives have a fitted effect of over 35% in size.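 On Viability: 100% = DMSO wells and 0% = empty wells without cells.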 The method, boiled down:
as §1

The nature of assay [10]: Quantitative highthroughput screen to assess conditional lethalithy of SEM cells grown in RPMI1640 with dialyzed fetal bovine serum (RPMI+ds) (AID 1963884). Further: nearly all actives have a fitted effect of over 35% in size.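 On Viability: series mostly up to about 46 µM; 100% = DMSO control wells and 0% = empty wells without cells.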 The method in brief: as §1
Assay [11] can be described thus: Cellular viability qHTS for adrenocortical cancer (ACC) cell line SW-13 (AID 1963989). Further: nearly all actives have a fitted effect of over 65% in size.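 On activity (max response): cells grown in serum-free medium with ITS supplement; on the % scale 0 is the no-effect control and ±100 the full control effect.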 The settings on record: SW-13 ACC cells viability, CellTiter-Glo, 48 h; activity (max response): stronger effect = lower value. The method in brief: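 48 h treatment, SW-13 in ITS/DMEM serum-free; doses up to 46 uM; readout CellTiter-Glo luminescence; curve fit four-parameter logistic.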

A short description of assay [12]: Cellular viability qHTS for adrenocortical cancer (ACC) cell line NCI-H295R (AID 1963990). Further: nearly all actives have a fitted effect of over 60% in size. The method in brief:
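Compound titrations (up to 46 uM final) are applied to NCI-H295R cultures for 48 h at 37C. Viable cell number is estimated by CellTiter-Glo signal, normalised to DMSO and doxorubicin controls.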

Assay [13] can be described thus: Quantitative highthroughput screen to assess conditional lethalithy of NOMO1 cells grown in RPMI1640 with dialyzed fetal bovine serum (RPMI+ds) (AID 1963877). Further: nearly all actives have a fitted effect of over 30% in size.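 On Viability: series mostly up to about 46 µM; 100% = DMSO control wells and 0% = empty wells.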 The method, boiled down:
as §1
Potency means the concentration at half of the fitted maximal effect.

Cytochrome P450 3A7 (Homo sapiens), sequence (P24462 whole entry, looked up): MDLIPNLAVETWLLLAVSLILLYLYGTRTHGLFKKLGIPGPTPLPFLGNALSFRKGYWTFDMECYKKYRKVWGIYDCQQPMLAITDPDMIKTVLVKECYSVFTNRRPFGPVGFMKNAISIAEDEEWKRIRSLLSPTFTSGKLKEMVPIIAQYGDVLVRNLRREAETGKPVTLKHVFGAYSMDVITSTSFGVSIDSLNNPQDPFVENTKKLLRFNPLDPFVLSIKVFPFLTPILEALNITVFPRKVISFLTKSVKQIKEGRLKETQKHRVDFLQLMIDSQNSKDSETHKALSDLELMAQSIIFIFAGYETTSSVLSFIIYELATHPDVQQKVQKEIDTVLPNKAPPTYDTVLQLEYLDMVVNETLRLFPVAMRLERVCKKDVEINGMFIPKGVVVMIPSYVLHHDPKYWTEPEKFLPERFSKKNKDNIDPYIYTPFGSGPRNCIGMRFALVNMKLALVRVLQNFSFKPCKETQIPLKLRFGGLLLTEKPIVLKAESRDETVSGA

Regarding `CN(C)C/C=C/C(=O)Nc1ccc(C(=O)Nc2cccc(Nc3ncc(Cl)c(-c4c[nH]c5ccccc45)n3)c2)cc1`, in assay [1], the Potency result is “inactive”. Moreover, the Potency in assay [2] is 10.3 nM (active) and 18.6 nM (active); in assay [3], 331 nM (active); in assay [4] it was 263 nM (active); in assay [5], 331 nM (active); in assay [6] it was 331 nM (active); in [7], 331 nM (active). For the same compound, the Potency in assay [8] was 209 nM (active); in assay [9], 186 nM (active); in assay [10], 166 nM (active); in [11], 282 nM (active); in assay [12], 562 nM (active).

Consider `NC(=O)CCCCC1CCSS1` (stereo not drawn), for which the Potency entry in assay [1] and in assay [2] was “inactive” in each case. Further, in [11], the activity (max response) was 9.98%.

Take `CC1(C)CC(=O)c2c(C(F)(F)F)nn(-c3ccc(C(N)=O)c(NC4CCC(OC(=O)CN)CC4)c3)c2C1` (stereo not drawn): the Potency in [1] was 15.1 µM (active); in assay [2], 51.7 nM (active) and 37.2 nM (active); in [3] it was 372 nM (active); in assay [13], 0.296 µM (active); in [4], 332 nM (active); in [8], 264 nM (active). For the same compound, the Potency is 296 nM (active) in assay [10], 282 nM (active) in assay [11] and 501 nM (active) in assay [12].

With `CN[C@@H](C)C(=O)N[C@H]1CN(C(=O)CC(C)C)CC[C@H]2CC[C@@H](C(=O)NC(c3ccccc3)c3ccccc3)N2C1=O`, the Potency result in assay [1] and in assay [12] was “inactive” throughout. In addition, the Potency in assay [2] was 5.8 µM (active) and 2.35 µM (active); in assay [3], 1320 nM (active); in assay [13] it was 2.64 µM (active); in assay [4] it was 1050 nM (active); in assay [5], 8330 nM (active); in [6] it was 11800 nM (active). Moreover, the Potency in [7] was 8330 nM (active). In [11], the activity (max response) is -12.1%.

For the compound `CCNC(=O)Nc1ccc2ncc(Nc3ccc(C)cc3)nc2n1`, the Potency entry in assay [1], in [2], in assay [6] and in [7] was “inactive” throughout.

On to `N=C(N)c1ccc2cc(OC(=O)c3ccc(N=C(N)N)cc3)ccc2c1`, for which the Potency entry in assay [1], in [5], in assay [8] and in assay [9] was “inactive” each time. In addition, the Potency in [2] is 18.6 µM (active). In [11], the activity (max response) was -32.1%.

For `CC1COc2c(N3CCN(C)CC3)c(F)cc3c(=O)c(C(=O)O)cn1c23` (stereo not drawn), the Potency entry in [1], in assay [3], in assay [13], in assay [4], in assay [5] and in assay [6] was “inactive” each time. For the same compound, the Potency entry in [7], in [9], in [10] and in assay [12] was “inactive” each time. Moreover, the Potency in assay [2] was 8.41 µM (active). Also, in [11], the activity (max response) was 4.41% and 9.62%.

As for `C#CCC(Cc1cnc2nc(N)nc(N)c2n1)c1ccc(C(=O)N[C@@H](CCC(=O)O)C(=O)O)cc1` (stereo partly drawn), the Potency entry in [1] is “inactive”. The Potency in assay [2] is 0.0021 µM (active); in assay [3], 187 nM (active); in assay [5] it was 37.2 nM (active); in assay [9], 59 nM (active); in [11], 35.5 nM (active); in [12], 15.8 nM (active).

Take `CC(C)c1noc(N2CCC(COc3ccc(-c4ccc(S(C)(=O)=O)cc4)nc3)CC2)n1`: the Potency result in [1], in assay [3], in [13], in assay [4], in assay [5] and in [7] was “inactive” throughout. Moreover, the Potency entry in assay [8] and in assay [12] was “inactive” each time. The Potency in assay [2] is 5.25 µM (active).

Regarding `CN1CC(=O)N/C1=N/C(=O)Nc1cccc(Cl)c1`, the Potency entry in assay [1] and in assay [2] was “inactive” throughout. Further, the activity (max response) in assay [11] was 2.23%.

Take `COc1cc2c(Oc3ccc(-c4cnc(Nc5ccc(F)cc5)n(C)c4=O)cc3F)ccnc2cc1OCCCN1CCOCC1`: the Potency entry in [1] is “inactive”. For the same compound, the Potency is 58 nM (active) and 29.5 nM (active) in assay [2]; 23.5 µM (active) in assay [13]; 20900 nM (active) in assay [4]; 166 nM (active) in assay [8]; 1050 nM (active) in assay [9]; 83.3 nM (active) in assay [10]. Further, the Potency was 15800 nM (active) in assay [11] and 3980 nM (active) in assay [12].

As for `CN1CCN(c2ccc(OC(F)(F)F)c(Nc3ncc4c(n3)-c3c(c(C(N)=O)nn3CCO)CC4)c2)CC1`, the Potency result in [1] is “inactive”. Further, the Potency in [2] was 20.6 nM (active) and 46.8 nM (active); in assay [11] it was 100 nM (active).

Take `CCN(CC)CCCC(C)Nc1nc(C)cc(Nc2ccc3nc(C)cc(N)c3c2)n1` (stereo not drawn): the Potency entry in assay [1], in assay [13], in assay [4], in [5], in [6] and in assay [7] was “inactive” each time. For the same compound, the Potency entry in [8], in assay [9], in assay [10] and in [12] was “inactive” each time. The Potency in [2] was 16.6 µM (active).

For `CCOC(=O)N1c2ccc(C(F)(F)F)cc2[C@@H](N(Cc2cc(C(F)(F)F)cc(C(F)(F)F)c2)C(=O)OC)C[C@H]1CC`, the Potency result in [1], in assay [3], in assay [13], in assay [5], in [6] and in [7] was “inactive” in each case. For the same compound, the Potency result in [8], in [9], in [10] and in assay [12] was “inactive” each time. Further, the Potency in assay [2] is 7.42 µM (active). In assay [11], the activity (max response) is 4.35%.

For `CCN(CCO)CCCC(C)Nc1ccnc2cc(Cl)ccc12` (stereo not drawn), the activity change, negative = inhibition in assay [1] was 10.6% [at 4.83 µM]. Also, the viability, % of control in [2] is 88.8% [at 4.97 µM]. The values for the Potency in [3], in assay [5] and in assay [6] were 10500 nM (active), 4180 nM (active) and 2640 nM (active), respectively. In assay [11], the activity (max response) was 4.84% and 9.37%.

In the case of `COc1ccccc1OCC(O)COC(N)=O` (stereo not drawn), the Potency entry in assay [1], in assay [2], in assay [13], in assay [6], in assay [7] and in [8] was “inactive” each time. Also, the Potency entry in assay [9] and in [10] was “inactive” each time. For the same compound, the activity (max response) in [11] is -1.45%.

Turning to `CC(=O)N(O)CCCCCNC(=O)CCC(=O)N(O)CCCCCNC(=O)CCC(=O)N(O)CCCCCN`, the Potency entry in [1] and in assay [12] was “inactive” each time. The Potency in assay [2] is 5.9 µM (active); in [3] it was 18.6 nM (active); in [5], 4.7 nM (active); in assay [6] it was 74.1 nM (active); in assay [7], 58.8 nM (active); in assay [11] it was 28200 nM (active).
